The panel holds about 83,000 compounds, 20% with a hit somewhere; the sample as a whole holds those more often.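 Activity criterion: percent growth below 10, measured after cells in 96-well plates were exposed to a single compound concentration for 48 hours.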 Unmarked numbers belong to inactive results. Calls of active or inactive are those of the source.

The test concerns RPMI-8226 leukemia. Description: NCI-60 one-dose screen, 48 h (100 = growth as untreated, 0 = no growth, -100 = all killed). As to conditions: 10 µM unless noted. The method, then:
Growth inhibition of the RPMI-8226 human tumor cell line is measured as a screen for anti-cancer activity. Cells are grown in 96 well plates and exposed to the test compound for 48 hours. Compounds are tested at a single concentration, which is 10^-5 M for most compounds. The reported endpoint is percent growth (GI% or GIPRCNT), where numbers from 0 - 100% represent growth inhibition, and numbers from -100% - 0 represent cell death. For example, a value of 40 represents 60% growth inhibition. A value of 0 means no net growth occurred over the course of the experiment. A value of -40 indicates 40% of cells at the beginning of the experiment died by the end of the experiment. A value of -100 means all cells are dead at the end of the experiment.
NCI-60 Human Tumor Cell Lines Screen was performed using the standard one-dose NCI protocol, which is described in more detail at https://dtp.cancer.gov/discovery_development/nci-60/default.htm.
Compounds with GIPRCNT values below 10 were considered active. Activity score was based on GIPRCNT using the following formula: […]
Score is 0 for GIPRCNT values of 100 or above, 50 for GIPRCNT values of 0, and 100 for GIPRCNT values of -100.
In the case of `Nc1cccc(C(=O)Nc2ccc3c(O)c(N=Nc4ccc(N=Nc5ccc(S(=O)(=O)O)cc5)cc4)c(S(=O)(=O)O)cc3c2)c1`, the growth is 98.2%.
Take `O=C(CCCCCCCCC(=O)Nc1cccc(C2=NCCN2)c1)Nc1cccc(C2=NCCN2)c1`: the growth is 78.6%.
With `C[C@H]1[C@H](C)CC[C@]2(C(=O)OCCCC[P+](c3ccccc3)(c3ccccc3)c3ccccc3)CC[C@]3(C)C(=CC[C@@H]4[C@@]5(C)CC[C@H](OC(=O)C(Cl)Cl)C(C)(C)[C@@H]5CC[C@]43C)[C@H]12`, the growth is -53.3% (active).
For `COc1ccc2nc(-c3ccc(Cl)cc3)cc(-c3nnc(SCC(=O)Nc4ccc(/C(C)=N\O)cc4)o3)c2c1`, the growth was 18.4%.
Under `Cc1ccc(-c2nc(C#N)c(S(=O)(=O)N(C)CCO)o2)cc1` stands 27.7%; under `CCCn1c2cc(OCc3cn(-c4ccc(Cl)cc4)nn3)ccc2c2ccnc(C)c21`, 23.3%.
On to `COc1cc(NC(=O)c2cc(O)c(C/C=C(\C)CCC=C(C)C)c(O)c2)cc2c1O[C@]1(C)CC[C@@H](O)C(C)(C)[C@H]1C2`, for which the growth is -30% (active).
In the case of `COc1ccc(-c2[nH]c3ccccc3c2C=C(C#N)C#N)cc1`, the growth was -43.8% (active).
With `CCOCc1cc(C(C)(C)C)ccc1O`, the growth is 106%.
On to `O=c1[nH]c2ccccc2cc1-c1nc2ccc(Cl)cc2[nH]1`, for which the growth is -38.5% (active).
With `CN(C)C1=NCCN1`, the growth is 95.2%.
In the case of `Cc1cccc(NC(=O)c2sc3nc4c(cc3c2N)CN(Cc2ccccc2)CC4)c1C`, the growth was 26.8%.
For the molecule `O=C1CCC23OC(c4ccccc4N12)C(O)C(O)C3O` (stereo not given), the growth is 103%.
`Cc1nc2sc(C(=O)Nc3ccccc3Cl)c(N)c2cc1C(C)O` (stereo not given): the growth is 88.1%.
Take `CC(C)NS(=O)(=O)c1cccc(-c2ccc3c(=O)n(CCCN)c4c(c3c2)C(=O)c2ccccc2-4)c1`: the growth is 102%.
Turning to `C=C(C)[C@@H]1CC[C@]2(C(=O)NCCCO)CC[C@]3(C)[C@H](CC[C@@H]4[C@@]5(C)CCCNC(C)(C)[C@@H]5CC[C@]43C)[C@@H]12`, the growth was 29%.
As to `O=C(CN1N=C(c2ccc(F)cc2)CCC1=O)Nc1nc2ccccc2s1`, the growth is 26.8%.
Turning to `COc1ccc(C2=NN(c3ccc(S(N)(=O)=O)cc3)C(c3ccc(Cl)cc3)C2)c(O)c1` (stereo not given), the growth is 4.28% (active).
Under `CN1CCN(/C=C2\CC(C(=O)NCc3ccc(Cl)cc3Cl)NC2=O)CC1` (stereo not given) stands 93.9%.
For the molecule `CC1CCN(CCCCCOc2ccc3oc4ccccc4c(=O)c3c2)CC1`, the growth was 60.1%.
As for `C#C[C@@]1(O)[C@@H](CO)O[C@@H](n2cnc3c(-c4ccccc4)ncnc32)[C@@H]1O`, the growth was 106%.
`COc1ccc(C(=S)c2cc(OC)c(OC)c(OC)c2)cc1OC(=O)CCl`: the growth is 26.9%.
Under `O=C(O)c1cc(N=Nc2ccc(-c3ccc(N=Nc4c(S(=O)(=O)O)cc5ccc(Nc6ccccc6)cc5c4O)cc3)cc2)ccc1O` stands 104%; under `COc1ccc([C@H]2[C@@H](F)C(=O)N2c2cc(OC)c(OC)c(OC)c2)cc1F`, 15.3%.
Turning to `CC(=O)Oc1ccc(O)cc1`, the growth was 69.5%.
For `CCCCc1n(Cc2ccc3ccccc3c2)c2ccccc2[n+]1Cc1ccc2ccccc2c1`, the growth is -37.9% (active).
Regarding `CC(C)(C)c1nn(-c2ccccc2)c2c1COCN2Cc1ccc(Cl)cc1`, the growth is 10.9%.
Turning to `Oc1ccc(CNNc2ccnc3c(O)cccc23)c2cccnc12`, the growth is 22.2%.
Take `COc1cccc(NC(=O)Nc2ccc(Oc3ncnc4[nH]c(C)c(C)c34)cc2)c1`: the growth is 72.4%.
The result for `O=C(Nc1cccc(-c2cccc(F)c2)c1)C1CCN(Cc2cccc3cccnc23)CC1` reads 19%; that for `Nc1c(C(=O)Nc2ccccn2)sc2nc3c(cc12)CCCCCC3`, 5.43% (active).
Turning to `CC(=O)Nc1nc2c(c(N)c1C#N)C(c1cccc(Cl)c1)C1=C(CCCC1=O)N2c1sc2c(c1C#N)CCCC2` (stereo not given), the growth is 22%.
For the molecule `O=C1NN(c2ccccc2)C(c2ccc3c(c2)OCO3)N2CCC[C@@H]12` (stereo not given in full), the growth was 105%.
As for `NC(=O)C(O)(c1ccccc1)c1ccccc1`, the growth was 93.2%.
For the molecule `COc1ccc2nc(-c3ccc(Cl)cc3)cc(C(=O)N3N=C(c4ccc(N)cc4)CC3c3ccccc3)c2c1` (stereo not given), the growth was 29%.
In the case of `Cc1cnc(SCc2ccc(Cl)cc2)[nH]c1=S`, the growth was 101%.
`C=C(C)[C@@H]1CC[C@]2(C(=O)n3ccnc3)CC[C@]3(C)[C@H](CC[C@@H]4[C@@]5(C)CCCNC(C)(C)[C@@H]5CC[C@]43C)[C@@H]12`: the growth was -51.3% (active).
Under `COCCc1n(Cc2ccc3ccccc3c2)c2ccccc2[n+]1Cc1ccc2ccccc2c1` stands -52.7% (active); under `COc1ccc2c(c1)Oc1nc(N)c(C#N)c(N)c1C2Sc1ccc(SC)cc1` (stereo not given), 2.48% (active).
On to `CCN1CCC[C@H]1c1cc(O)c2c(c1OC)C[C@H]1C[C@H]3[C@H](N)C(=O)C(C(N)=O)=C(O)[C@@]3(O)C(=O)C1=C2O`, for which the growth is -18.8% (active).

Source of the values: PubChem BioAssay (NCI).
